Hit rate of the full screen: of about 310,000 compounds, about 14,000 (4.5%) showed an effect of 50% or more. The effect is printed as a negative number. The sample holds strong results, similar compounds and a random draw of the others, so the mix is not that of the screen.
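Further: peak tail current of the secondary pulse compared with the same well before compound.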

human ether-à-go-go-related gene (hERG) potassium channel, sequence (Q12809 whole entry, looked up): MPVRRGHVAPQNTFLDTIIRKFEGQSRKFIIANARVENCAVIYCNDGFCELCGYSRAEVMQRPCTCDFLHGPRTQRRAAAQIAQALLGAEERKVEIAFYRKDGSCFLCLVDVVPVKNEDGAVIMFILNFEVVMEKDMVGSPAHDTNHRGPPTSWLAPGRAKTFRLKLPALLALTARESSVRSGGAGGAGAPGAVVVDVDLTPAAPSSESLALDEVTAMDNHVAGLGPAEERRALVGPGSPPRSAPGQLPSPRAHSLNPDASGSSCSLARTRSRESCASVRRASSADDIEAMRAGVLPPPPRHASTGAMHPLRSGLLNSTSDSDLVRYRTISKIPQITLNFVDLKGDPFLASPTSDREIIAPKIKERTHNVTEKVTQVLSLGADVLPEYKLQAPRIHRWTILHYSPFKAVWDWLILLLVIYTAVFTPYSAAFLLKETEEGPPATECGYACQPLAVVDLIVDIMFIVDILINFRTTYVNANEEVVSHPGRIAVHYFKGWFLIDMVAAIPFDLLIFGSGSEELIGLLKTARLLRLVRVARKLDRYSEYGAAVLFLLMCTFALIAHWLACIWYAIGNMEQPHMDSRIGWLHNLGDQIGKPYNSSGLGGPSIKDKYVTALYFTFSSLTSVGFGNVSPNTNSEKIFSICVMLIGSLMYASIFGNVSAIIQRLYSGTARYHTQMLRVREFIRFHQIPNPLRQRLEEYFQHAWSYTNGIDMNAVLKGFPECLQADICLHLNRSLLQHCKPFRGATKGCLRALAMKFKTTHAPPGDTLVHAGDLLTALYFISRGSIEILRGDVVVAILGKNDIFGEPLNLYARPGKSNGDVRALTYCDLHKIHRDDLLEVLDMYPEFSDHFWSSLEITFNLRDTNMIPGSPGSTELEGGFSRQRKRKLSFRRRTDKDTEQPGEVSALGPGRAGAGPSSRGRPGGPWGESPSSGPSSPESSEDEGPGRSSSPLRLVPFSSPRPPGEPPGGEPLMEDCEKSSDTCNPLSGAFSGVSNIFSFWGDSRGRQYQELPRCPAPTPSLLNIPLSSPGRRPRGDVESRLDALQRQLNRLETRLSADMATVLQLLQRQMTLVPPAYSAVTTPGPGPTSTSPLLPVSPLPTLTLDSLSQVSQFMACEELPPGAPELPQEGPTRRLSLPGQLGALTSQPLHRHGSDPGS

This test concerns the target human ether-à-go-go-related gene (hERG) potassium channel (human, UniProt Q12809). As to the kind of experiment: primary screen, population patch clamp on CHO cells stably expressing hERG; higher = less effect of the substance.
Take `Cc1ccccc1NC(=O)Cc1nnc(N)s1`: the “hERG current change (%, negative = inhibition) at 10uM” value turned out to be 11.3%.

`CCOc1[nH]n(-c2ccc(Cl)cc2)c(=O)c1C=NCc1cccnc1`: the “hERG current change (%, negative = inhibition) at 10uM” value is given as -42.1%.

With `COc1ccc(-c2ccnc3c(C#N)cnn23)cc1`, the “hERG current change (%, negative = inhibition) at 10uM” value is on record as 6.06%.

Consider `CN(c1ccc(OCC(=O)OCC(=O)Nc2ccc(Br)cc2)cc1)S(=O)(=O)c1cccs1`, for which the “hERG current change (%, negative = inhibition) at 10uM” value is listed as -0.388%.

As for `c1csc(-c2nc(N3CCOCC3)c3ccccc3n2)c1`, the “hERG current change (%, negative = inhibition) at 10uM” value is given as -10.1%.

As for `Cc1nc2ccc(NC(=O)c3cc(Cl)ccn3)cc2s1`, the “hERG current change (%, negative = inhibition) at 10uM” value was 17.4%.

As for `COc1ccc(-c2cc(C(=O)NCc3ccco3)c3ccccc3n2)cc1`, the “hERG current change (%, negative = inhibition) at 10uM” value is -5.84%.

On to `O=C(O)c1ccc(NC(=S)N2CCCCC2)cc1`, for which the “hERG current change (%, negative = inhibition) at 10uM” value was 19.8%.

In the case of `O=C(O)c1c(C(=O)O)c(-c2ccc(Br)cc2)n2c1CSC2`, the “hERG current change (%, negative = inhibition) at 10uM” value is 15%.

In the case of `CC1CCN(CCCNC(=O)c2cc3c(s2)-c2ccccc2OC3)CC1`, the “hERG current change (%, negative = inhibition) at 10uM” value is -74.6%.

As to `COc1ccc(O[C@H]2C=C[C@@H](c3ccccc3)O[C@@H]2CO/N=C/C[C@@H]2C=C[C@H](OC(C)=O)[C@@H](COC(C)=O)O2)cc1`, the “hERG current change (%, negative = inhibition) at 10uM” value is listed as -9.17%.

In the case of `Cc1ccc(OCCC(=O)Nc2ccc(S(=O)(=O)Nc3cc(C)nc(C)n3)cc2)cc1`, the “hERG current change (%, negative = inhibition) at 10uM” value worked out at 1.18%.

For the molecule `COCCn1c(SCC(=O)Nc2ccc(OC)cc2)nnc1-c1ccoc1C`, the “hERG current change (%, negative = inhibition) at 10uM” value is -3.58%.

As for `CC(OC(=O)c1nsc(Cl)c1Cl)C(=O)NCCc1ccccc1` (stereo not drawn), the “hERG current change (%, negative = inhibition) at 10uM” value is -65.4%.

Take `CCOC(=O)c1cc(-c2ccccc2)sc1NC(=O)CC`: the “hERG current change (%, negative = inhibition) at 10uM” value was found to be 1.19%.

Turning to `Cc1ccc2cc(CN(CC3CCCO3)C(=S)NCc3ccco3)c(=O)[nH]c2c1C` (stereo not drawn), the “hERG current change (%, negative = inhibition) at 10uM” value is recorded as -40.8%.

`Cc1ccc(N2CC(C(=O)OCc3ccc([N+](=O)[O-])cc3)CC2=O)cc1` (stereo not drawn): the “hERG current change (%, negative = inhibition) at 10uM” value was -58.5%.

On to `Brc1ccc2c(c1)OCCOCCOc1cc(Br)ccc1OCCOCCOCCO2`, for which the “hERG current change (%, negative = inhibition) at 10uM” value is -4.86%.

Take `CCN1CCN(c2ccc(S(=O)(=O)N3CCOCC3)cc2NC(=O)c2ccc(F)cc2Cl)CC1`: the “hERG current change (%, negative = inhibition) at 10uM” value was -35.7%.

On to `CSc1ccc(/C=N\Nc2nncn2N)cc1.Cl`, for which the “hERG current change (%, negative = inhibition) at 10uM” value amounted to 10.9%.

Consider `CCSc1nsc(NC(=O)Nc2ccc(F)cc2F)n1`, for which the “hERG current change (%, negative = inhibition) at 10uM” value is listed as 24.1%.

As to `Cc1cnc(NC(=O)CSc2ccccc2)s1`, the “hERG current change (%, negative = inhibition) at 10uM” value worked out at 3.88%.

`Cc1cc(Br)ccc1NC(=O)C(C)c1ccc([N+](=O)[O-])cc1` (stereo not drawn): the “hERG current change (%, negative = inhibition) at 10uM” value is recorded as -70.7%.

Consider `CC(C)CC1Nc2ccc(C(=O)NCCCN3CCCCC3C)cc2NC1=O` (stereo not drawn), for which the “hERG current change (%, negative = inhibition) at 10uM” value came out at 3.4%.

As for `COc1cccc(CN2CCN(Cc3cc(OC)c(OC)c(OC)c3)CC2)c1OC.O=C(O)C(=O)O`, the “hERG current change (%, negative = inhibition) at 10uM” value is listed as -8.03%.

For `Cc1ccc(C)c(NC(=S)NNC(=O)c2csc(C)c2C)c1`, the “hERG current change (%, negative = inhibition) at 10uM” value was 1.72%.

Regarding `COc1ccc(C/C(N)=N/OC(=O)c2cccc([N+](=O)[O-])c2)cc1`, the “hERG current change (%, negative = inhibition) at 10uM” value worked out at -44.2%.

On to `CS(=O)(=O)N(CC(=O)NCCC1=CCCCC1)c1cccc([N+](=O)[O-])c1`, for which the “hERG current change (%, negative = inhibition) at 10uM” value is -32.4%.

`C[C@]12CCC(=O)C=C1CC[C@@H]1[C@@H]2C(=O)C[C@]2(C)C(=O)CC[C@@H]12`: the “hERG current change (%, negative = inhibition) at 10uM” value was found to be 7.99%.

Take `COc1cc(/C=C/C(=O)N(Cc2ccccc2)c2ccccn2)cc(OC)c1OC`: the “hERG current change (%, negative = inhibition) at 10uM” value is on record as -23.2%.

On to `Cc1ccc(C2(c3ccc(C)cc3)CC2C(=O)Nc2ccc([N+](=O)[O-])cc2O)cc1` (stereo not drawn), for which the “hERG current change (%, negative = inhibition) at 10uM” value is given as -2.42%.

Regarding `CC1SC2(CN3CCC2CC3)NC1=O` (stereo not drawn), the “hERG current change (%, negative = inhibition) at 10uM” value was determined as 18%.

Take `Nc1ncnc(Nc2cccc(C(F)(F)F)c2)n1`: the “hERG current change (%, negative = inhibition) at 10uM” value is recorded as -5.45%.

As for `C=C1C(=O)O[C@@H]2C[C@@H](C)[C@H]3C=CC(=O)[C@]3(O)C[C@@H]12`, the “hERG current change (%, negative = inhibition) at 10uM” value came out at 19.3%.

With `O=C(COc1cccc(Br)c1)Nc1ccc(N2CCOCC2)cc1N1CCOCC1`, the “hERG current change (%, negative = inhibition) at 10uM” value is -50.6%.

On to `Cc1cc(C(=O)CN2C(=O)NC3(CCCCC3)C2=O)c(C)n1C`, for which the “hERG current change (%, negative = inhibition) at 10uM” value is -10.3%.

Regarding `COc1ccc(/C=N/Nc2nc3ccccc3o2)cc1OC`, the “hERG current change (%, negative = inhibition) at 10uM” value is 13.3%.

Consider `Cc1cc(C(=O)Nc2ccc(S(=O)(=O)N3CCCC3)cc2)no1`, for which the “hERG current change (%, negative = inhibition) at 10uM” value is recorded as 23.6%.

In the case of `Cc1n[nH]c(C)c1S(=O)(=O)N(C)Cc1ccco1`, the “hERG current change (%, negative = inhibition) at 10uM” value is on record as 2.13%.

Take `COc1ccccc1N1CCN(CCCCOc2cccc3ccccc23)CC1.Cl`: the “hERG current change (%, negative = inhibition) at 10uM” value is recorded as -32.8%.

For `CCc1ccc2nc(Nc3nc(COC)cc(=O)[nH]3)nc(C)c2c1`, the “hERG current change (%, negative = inhibition) at 10uM” value was -73.3%.

In the case of `O=C(NCCCN1CCCCCC1)c1ccc2c(Cl)c3c(nc2c1)CCCC3`, the “hERG current change (%, negative = inhibition) at 10uM” value is given as -53%.

With `CCOC(=O)c1sc(=NC(=O)c2ccc(OC(C)C)cc2)n(C)c1C`, the “hERG current change (%, negative = inhibition) at 10uM” value was 10.8%.

Turning to `Cc1c(C(=O)N2CCC(n3nccc3NC(=O)C3CC3)CC2)[nH]c2ccc(Cl)cc12`, the “hERG current change (%, negative = inhibition) at 10uM” value was -59.4%.

Regarding `Cc1sc2ncnc(SCC(=O)N3CCCC3)c2c1C`, the “hERG current change (%, negative = inhibition) at 10uM” value was determined as 2.1%.

(Values after PMC4336329 (PLoS ONE, 2015).)
